# Experimental data published in PubChem BioAssay AID602477 (National Center for Advancing Translational Sciences (NCATS), 2012).
# Inconclusive results are not listed. Activity calls are given as the source filed them. The call rests on the fitted dose curve; in most records, active means well fitted activation curve with a large enough effect; inconclusive means small, poorly fitted or top-dose-only effect; inactive means no such curve, though single readings can be large or run the other way.
# Assay: FLuc inhibitory activity for the follow-up compounds in a cell-based assay to assess the activity of miR-21
# Conditions: HeLa miR-21-FLuc reporter, luciferase luminescence, 48 h; series mostly up to 38.3 µM
# Excerpt: NCGC Assay Overview: Firefly (Photinus pyralis) luciferase is one of the most commonly used transcriptional reporters. It is considered one of the more dynamically responsive reporters - that is, responsive to changes in reporter transcription - as it requires no post-translational modifications and is enzymatically active directly after protein synthesis (Wood, 1998). With no endogenous expression in mammalian cells and without the requirement of external excitation, it offers very little background signal, thus generally providing excellent signal to background for most assays. Previous profiling work to determine the prevalence of compounds that affect FLuc enzymatic activity (PubChem AID 411) identified that ~3% of the MLSMR library (then at ~72K) inhibited FLuc (Auld et al., 2008). […] Of the compounds identified in this profile that inhibited FLuc, 151 compounds were selected for further analysis, in an effort to better understand their mode of inhibiting FLuc. The assay described here was to determine the activity of the compounds in a cell-based firefly luciferase reporter gene assay originally designed to identify antagonists of miR-21. Compounds that inhibit miR-21 or compounds that stabilize FLuc intracellularly are identified as active compounds in the assay.
# NCGC Assay Protocol Summary: Reagents: In-house detection reagent: 300mM Tris-HCl, 300mM Trizma base, 300mM MgCl, 1% Triton-X100, 5mM DTT, 500uM Coenzyme A trilithium salt (Sigma #C3019),450uM ATP (Sigma #A7699), 1mM D-luciferin sodium salt monohydrate (Biosynth #L8240) HeLa cells stably expressing firefly luciferase (FLuc) under the control of a CMV promoter (upstream) and a miR-21 binding sequence directly downstream of the gene. These cells endogenously express miR-21. Control compounds used were two known firefly luciferase inhibitors (3-(5-(3-chlorophenyl)-1,2,4-oxadiazol-3-yl)benzoic acid and 5-(2-fluorophenyl)-3-phenyl-1,2,4-oxadiazole), and DMSO. Assay Summary: 6uL of HeLa miR-21-FLuc cells in assay buffer (DMEM, Invitrogen #21063-029; 10% FBS, HyClone #SH30071.03) were dispensed at 2000cells/well (3.3 x 10^5 cells/mL) into Greiner solid-white TC-treated 1536-well plates using a Multidrop Combi (Thermo Fisher Scientific). Plates were incubated for one hour at 37 degree Celsius, 95% humidity, 5% CO2. These assay plates were then treated with 23nL of compound or DMSO using a Kalypsys pin tool, which allows for delivery of a 12-point titration of each compound to the assay plate, with a final compound concentration ranging from approximately ~38uM to 0.2nM. Assay plates were then incubated for 48 hours. After incubation, plates were allowed to come to RT for one hour prior to delivery of 3uL of 3X luciferase detection reagent. After a 15 minute incubation to allow for cell lysis, luciferase activity was measured using a ViewLux CCD imager (PerkinElmer), with an average exposure time of 2-12 seconds.
row,SMILES,Potency
1,O=C(Nc1ccccc1C(=O)O)c1ccccc1,25200 nM (active)
2,Cc1ccc(C(=O)Nc2cccc(C(=O)O)c2)cc1S(=O)(=O)N1CCOCC1,12600 nM (active)
3,COc1cc(OC)cc(C(=O)Nc2ccc(-c3nc4ccccc4s3)c(C)c2)c1,11300 nM (active)
4,COc1ccc2nc(NC(=O)c3cnccn3)sc2c1,200 nM (active)
5,Cc1ccc(C(=O)Nc2ccc(C(=O)O)cc2)cc1S(=O)(=O)NCc1ccccc1,inactive
6,c1ccc2sc(-c3ccc4c(c3)OCO4)nc2c1,225 nM (active)
7,COc1ccc(C(=O)Nc2nc3ccc(OC)cc3s2)cc1,2830 nM (active)
8,Cc1c(NC(=O)c2cc(-n3cnnc3)ccc2Cl)cccc1-c1nc2ccccc2s1,2830 nM (active)
9,Cc1c(NS(C)(=O)=O)cccc1-c1nc2ccccc2s1,4000 nM (active)
10,CCn1c(C)nc2cc(-c3nc4n(n3)Cc3ccccc3-4)ccc21,100 nM (active)
11,COc1ccc(NS(=O)(=O)c2cccc(C(=O)Nc3ccccc3C(=O)O)c2)cc1,inactive
12,COc1ccc2nc(NC(=O)CCc3nc(-c4ccccc4F)no3)sc2c1,2520 nM (active)
13,COc1ccc(C(=O)Nc2ccccc2C(=O)N/N=C/c2ccc(O)c(OC)c2)cc1,inactive
14,Nc1ccc(-c2nc3ccc(C(=O)O)cc3s2)cc1,14.2 nM (active)
15,O=C(Nc1ccccc1C(=O)O)c1cc(S(=O)(=O)Nc2cccc(F)c2)ccc1Cl,inactive
16,O=C(Nc1ccccc1C(=O)O)c1ccc(Cl)c(S(=O)(=O)N2CCOCC2)c1,12600 nM (active)
17,COc1ccc2nc(NC(=O)CCc3ccc(OC)c(OC)c3)sc2c1,12600 nM (active)
18,COc1ccc2nc(NC(=O)c3ccc(NS(=O)(=O)c4cccs4)cc3)sc2c1,8950 nM (active)
19,CC(C)CC(=O)Nc1cccc(C(=O)Nc2ccccc2C(=O)O)c1,inactive
20,Cc1ccc(C(=O)O/N=C(\N)c2ccccn2)cc1,200 nM (active)

row,SMILES,Potency
1,CC(C)(C)C(=O)Nc1ccc(-c2nc3ccccc3s2)cc1,inactive
2,O=C(Nc1ccccc1C(=O)O)c1cccc(C(=O)Nc2ccccc2C(=O)O)c1,inactive
3,Nc1cccc(-c2nc3ccc(N)cc3s2)c1,1790 nM (active)
4,Cc1c(NC(=O)C(C)(C)C)cccc1-c1nc2ccccc2s1,10000 nM (active)
5,O=C(O)c1cccc(NC(=O)c2ccc(S(=O)(=O)c3ccccc3)cc2)c1,inactive
6,CCOc1ccc2nc(NC(=O)c3ccoc3C)sc2c1,100 nM (active)
7,O=C(Nc1ccccc1C(=O)O)c1ccc(NC(=O)C2CC2)cc1,inactive
8,Cc1ccc(S(=O)(=O)N2CCOCC2)cc1C(=O)Nc1ccccc1C(=O)O,inactive
9,Cn1c(N/N=C/c2cc3ccccc3nc2Cl)nc2ccccc21,711 nM (active)
10,CCc1noc(C)c1C(=O)Nc1nc2ccc(OC)cc2s1,12600 nM (active)
11,COc1ccc(-c2nc3ccccc3s2)cc1O,1790 nM (active)
12,O=C(Nc1ccccc1-c1nc2ccccc2s1)c1ccc(Br)o1,22500 nM (active)
13,CC(C)Oc1ccc(C(=O)Nc2ccc(-c3nc4ccccc4s3)cc2)cc1,1130 nM (active)
14,CCOc1ccc2nc(NC(=O)c3ccccc3)sc2c1,100 nM (active)
15,Cc1ccc(C(=O)Nc2cccc(C(=O)O)c2)cc1S(=O)(=O)N1CCCCC1,565 nM (active)
16,NC(=O)Cc1ccc2sc(-c3ccccc3)nc2c1,1260 nM (active)
17,O=C(Nc1ccccc1C(=O)O)c1cccc(NC(=O)c2ccc(Br)o2)c1,inactive
18,O=C(Cc1ccccc1)Nc1ccccc1C(=O)Nc1ccc(C(=O)O)cc1,inactive
19,Cc1ccc(S(=O)(=O)N2CCN(C(=O)c3ccccc3-c3nc4ccccc4s3)CC2)c(C)c1,20000 nM (active)
20,CC(C)C(=O)Nc1cccc(C(=O)Nc2ccccc2C(=O)O)c1,inactive
